DAX1 inh = NR0B1 (DAX1) inhibition | P51843 | HEK293 Gal4-DAX1 luciferase reporter, luminescence | inhibition, % at 6.75 µM | hit rate 0.99% among 340,000;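 active = inhibition above the mean over all tested compounds plus 3 SD, cut at about 4.2% in these data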;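 note: inhibition shows as a rise in luminescence from relieved DAX1 repression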
Target sequence (P51843 207-470 limits assumed): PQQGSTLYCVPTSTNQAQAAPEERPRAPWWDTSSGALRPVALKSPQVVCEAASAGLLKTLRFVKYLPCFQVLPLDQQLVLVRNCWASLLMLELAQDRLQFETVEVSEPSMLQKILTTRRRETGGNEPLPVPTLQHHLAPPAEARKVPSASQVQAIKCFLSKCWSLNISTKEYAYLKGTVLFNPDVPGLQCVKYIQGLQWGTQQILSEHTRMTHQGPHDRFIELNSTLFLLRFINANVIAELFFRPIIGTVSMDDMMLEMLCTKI
HSF1 inhib = HSF1 inhibition | activity change, negative = inhibition, % at 7.5 µM (by protocol) | AID 2098 | hit rate 0.77% among 300,000 | NIH3T3-HGL HSE-luciferase, MG132-induced, luminescence 8 h; active compounds read low;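 active = more than half of replicate wells show activity change below -50%, luminescence cut by over half; inconclusive = some wells, but at most half, below -50%; inactive = no replicate well below -50%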;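 note: luciferase reports HSF-1 transcriptional activity via heat shock element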
GAA850 FXN act = activators of GAA850 frataxin (FXN) promoter. hit rate 0.56% among 360,000. HEK293 lucGAA850 FXN promoter luciferase reporter, 24 h; percent of 10 µM SAHA response. activation, % at 6 µM;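 active = activation above the average of all compounds screened plus 3 SD, cutoff fixed separately per campaign, cut at about 7.5% in these data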
HSF1 activator = increases HSF-1 driven luciferase reporter signal. hit rate 1.7% among 300,000. AID 504408. NIH3T3-HGL HSF-1 luciferase reporter, MG132, 8 h; 100% = twice DMSO control signal. activation, % at 9 µM;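 active = mean replicate activation of at least 50% with a set share of replicates each reaching 50%; inconclusive = only one of those two conditions met; inactive = mean below 50% and too few replicates reaching it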
AHR activator = activates the human aryl hydrocarbon receptor; activation, % at 5 µM; hit rate 2.5% among 320,000; AHR-responsive luciferase reporter cells, luminescence; in the data active = activation above about 47%
HSP90 inh = inhibitors of HSP90 luciferase refolding in rabbit reticulocyte lysate. inhibition, % at 5.6 µM. hit rate 0.91% among 290,000. luciferase refolding luminescence, 3 h;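 active = inhibition above the screen-wide mean plus 3 SD, computed separately per campaign, cut at about 16% in these data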;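 note: inhibitors lower the luminescence because luciferase stays unfolded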
AHR act cf = confirmation of human aryl hydrocarbon receptor activators; shares compounds with AHR activator; human cells, AHR-responsive luciferase reporter, luminescence; activation, % at 9 µM; hit rate 87% among 2,300; AID 2845; in the data active = activation above about 49%;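 note: HepG2 hepatoma cells carrying a DRE-driven firefly luciferase reporter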
PXR counter = activates human PXR in AHR activator counter-screen; shares compounds with AHR activator; cell-based PXR reporter, luciferase luminescence; activation, % at 11.6 µM; hit rate 88% among 2,300; AID 434939; in the data active = activation above about 11%;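 note: human hepatoma DPX-2 cells expressing full-length human PXR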
Target sequence (O75469 whole entry, looked up): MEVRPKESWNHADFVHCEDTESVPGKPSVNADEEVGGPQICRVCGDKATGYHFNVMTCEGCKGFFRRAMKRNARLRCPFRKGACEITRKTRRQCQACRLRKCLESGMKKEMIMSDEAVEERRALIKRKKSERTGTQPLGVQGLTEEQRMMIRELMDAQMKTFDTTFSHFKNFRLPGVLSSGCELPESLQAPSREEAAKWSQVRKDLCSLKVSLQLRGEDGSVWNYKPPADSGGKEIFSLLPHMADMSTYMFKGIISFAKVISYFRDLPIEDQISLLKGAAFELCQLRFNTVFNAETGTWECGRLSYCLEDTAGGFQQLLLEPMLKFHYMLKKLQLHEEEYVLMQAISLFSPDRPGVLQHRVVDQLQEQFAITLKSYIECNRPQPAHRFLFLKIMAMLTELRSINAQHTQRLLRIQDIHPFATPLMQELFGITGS
A number is an active result; 0 = inactive; ? = inconclusive; - = no result given. Most compounds without a hit are left out; they make up all but 5.9% or so of the library.

SMILES | DAX1 inh | HSF1 inhib | GAA850 FXN act | HSF1 activator | AHR activator | HSP90 inh | AHR act cf | PXR counter
CC(C)/C=N/Nc1nc(-c2ccc(Br)cc2)cs1 | 0 | 0 | 0 | 0 | 141 | 0 | 0 | 18
Cc1ccc2cc3c(NC(=O)CC(C)C)nn(C)c3nc2c1 | 0 | 0 | 0 | 0 | 103 | 0 | 72 | -
CCc1nnc(NC(=O)C2CCN(C(=O)c3ccco3)CC2)s1 | 0 | 0 | 0 | 0 | 0 | 0 | - | -
CNC(=O)c1c(NC(=O)c2nc3ccccc3s2)sc2c1CCC2 | 0 | 0 | 0 | 55 | 112 | 0 | 79 | 29
Cc1nn(CC(=O)c2ccc3c(c2)OCCO3)c(=O)c(C#N)c1C | 0 | - | 0 | - | 88 | - | 91 | 18
O=C(COc1ccccc1)NCC(=O)N/N=C/c1ccc(Br)cc1 | 0 | 0 | 0 | 0 | 0 | 0 | - | -
C[C@@H]1CN[C@H](CCO)/C1=C\c1ccccc1 | 0 | - | 0 | - | - | - | - | -
Cc1cc(C)c(-c2cc(NC(=O)COC(=O)c3ccc(C#N)cc3)n(-c3ccccc3)n2)cc1C | 0 | 0 | 0 | 0 | 129 | 0 | 105 | 82
Cc1ccc(-c2nc(SCC(=O)NCC3CCCO3)c(-c3ccc(Cl)cc3)[nH]2)cc1 (stereo not given) | 0 | 0 | 0 | 0 | 86 | 0 | 73 | 73
CC1(C)CC2CC(C)(CN2C(=O)COc2cccc3ccccc23)C1 (stereo not given) | 0 | 0 | 0 | 0 | 0 | 0 | - | -
COc1ccc2c(c1)c(/C=N/Nc1nc3ccccc3[nH]1)c(C)n2C | 0 | 0 | 0 | 206 | 98 | 0 | 63 | 40
CC(C)C(=O)NC(=S)Nc1sc2c(c1C(N)=O)CCCC2 | 0 | 0 | 0 | 0 | 90 | 0 | 97 | 16
CC(C)(C)c1nnc2sc(SCC(=O)N3CCCCC3)nn2c1=O | 0 | - | 0 | - | 0 | - | - | -
Cc1c(C(=O)NCCCN2CCOCC2)oc2c1C1(CCC2)SCCS1 | 0 | 0 | 0 | 0 | 109.4 | 0 | 94.6 | 180.5
CC1CC(=O)N(c2ccc(NCCc3ccccc3)c([N+](=O)[O-])c2)C1=O (stereo not given) | 0 | 0 | 0 | 0 | 0 | 0 | - | -
O=c1c2c([nH]n1-c1ccccc1)CCSC2 | 0 | 0 | 0 | 0 | 0 | 0 | - | -
Cc1cccc2cc3c(N)c(C(=O)N4CCOCC4)sc3nc12 | 0 | 0 | 0 | 81 | 81 | 0 | 78 | -
O=C(Nc1cccc(C(=O)Nc2ccc(Cl)cn2)c1)c1ccccc1 | 0 | 0 | 0 | 0 | 82.1 | 0 | 0 | 18.6
Cc1cccn2c(=O)c(C=O)c(Nc3ccccc3)nc12 | 0 | 0 | 0 | 0 | 0 | 0 | - | -
CC(=O)c1noc(C)c1C(=O)Nc1nccs1 | 0 | 0 | 0 | 0 | 103 | 0 | 81 | -
Cn1cc(CN2CCC(C(=O)NC(c3ccc(F)cc3)c3ccc4ccccc4n3)CC2)c2ccccc21 (stereo not given) | - | - | 0 | - | - | - | - | -
CCN(CC(=O)NCc1ccc(Cl)cc1)C(=O)c1cccc(S(=O)(=O)Nc2ccc(OC)cc2)c1 | 0 | 0 | 0 | 0 | 0 | - | - | -
NS(=O)(=O)c1ccc(N/C=C/C(=O)c2ccc(Br)cc2)cc1 | 0 | 0 | 0 | 0 | 0 | 0 | - | -
COc1cc(NC(=O)C/C(C)=N/NC(=O)C2CCCCC2)c(OC)cc1Cl | 0 | 0 | 0 | 0 | 105 | 0 | 0 | 0
Cn1ncc(Cl)c1C(=O)Nc1sc2c(c1C(N)=O)CCC2 | 0 | 0 | 0 | 0 | 121 | 0 | 96 | 137
SMILES | DAX1 inh | HSF1 inhib | GAA850 FXN act | HSF1 activator | AHR activator | HSP90 inh | AHR act cf | PXR counter
Cc1csc(NC(=O)c2cc(C)on2)n1 | 0 | - | 0 | - | 0 | - | - | -
C/C(=N\NC(=O)CSc1nc(C)cc(C)n1)c1cccs1 | 0 | 0 | 0 | 0 | 110 | 0 | 98 | 50
Cc1cc(C)n2ncc(-c3cccc(Br)c3)c2n1 | 0 | 0 | 0 | 0 | 88 | 0 | 120 | 24
Cc1cccc(NN=C2c3ccccc3-c3ccccc32)c1 | 0 | 0 | 0 | 0 | 88 | 0 | 115 | 22
O=S1(=O)CCN(OCc2ccc(F)cc2Cl)CC1 | 0 | 0 | 0 | 0 | 0 | 0 | - | -
COc1cccc(/C=N/Nc2nc(-c3cccnc3)nc3ccccc23)c1 | 0 | 0 | 0 | 0 | 93 | 0 | 54 | 18
NC(=O)c1oc2ccccc2c1NC(=O)c1ccc(F)cc1 | 0 | 0 | 0 | 0 | 106 | 0 | 77 | -
COc1ccccc1C(=O)Nc1ccc(-c2nnn(CC(=O)NCc3ccco3)n2)cc1 | 0 | 0 | 0 | 0 | 130 | 0 | 135 | 29
CCCNC(=O)c1ccc2c(=O)n(Cc3ccco3)c(=S)[nH]c2c1 | 0 | 0 | 0 | 0 | 88 | 0 | 70 | 34
CC(C)Oc1ccc(CNC(=O)c2cc(S(=O)(=O)N3CCOCC3)cn2C)cc1 | 0 | 0 | 0 | 0 | 0 | 0 | - | -
CNc1sc(C(=O)c2cccs2)c(N)c1-c1nc2ccccc2s1 | 0 | 0 | 0 | 0 | 89 | 0 | 119 | 82
COc1ccc(Cl)cc1NC(=O)c1cccnc1 | 0 | 0 | 0 | 0 | 88.3 | 0 | 107.1 | 11.2
CCC1=C(OC(=O)N(CC)CC)N2C(=O)OC(=NCCc3c[nH]c4ccccc34)[C@]2(Cc2ccccc2)[C@H]2C1=CC[C@H]1C(=O)N(CC)C(=O)[C@H]12 | 0 | 0 | 0 | 0 | 0 | - | - | -
CN(C)c1ccc(Nc2nc(-c3cccnc3)cs2)cc1 | 0 | 0 | 0 | 0 | 90 | 0 | 62 | 27
Cn1c(N)c(C(=O)Nc2ccccc2F)sc1=S | 0 | - | 0 | - | 115 | 0 | 105 | -
Cc1oc(-c2ccccc2)cc1C(=O)NCc1ccncc1 | 0 | 0 | 0 | 0 | 0 | 0 | - | -
CC(C)CN1C(=O)C(=O)N(CC(=O)NC(C)CCc2ccccc2)C1=O (stereo not given) | 0 | - | 0 | - | - | - | - | -
CC(C)c1ccc(NC(=O)NC2CC3CCC(C2)N3Cc2cccs2)cc1 (stereo not given) | 0 | 0 | 0 | 0 | 0 | 0 | - | -
O=c1[nH]c(-[n+]2ccc3ccccc3c2)c(/C=N/N=C(\[O-])c2ccccc2)s1 | 0 | 0 | 0 | 0 | 84 | 0 | 50 | 20
CCCOc1ccc2[nH]c(C(=O)N/N=C/c3cc(OC)c(OC)c(OC)c3)cc2c1 | 0 | 0 | 0 | 0 | 0 | 0 | - | -
O=c1[nH]c2ccccc2nc1-c1cccs1 | 0 | 0 | 0 | 0 | 0 | 0 | - | -
O=C(Cc1sc(Nc2ccccc2)nc1-c1ccccc1)NCc1ccccn1 | 0 | 0 | 0 | 0 | 0 | 0 | - | -
CCCCCCSc1ccc(-c2nc3ccc(Cl)cn3c2NCCCC)cc1OC | 0 | - | 0 | - | 0 | - | - | -
O=C1C=C(c2ccc(Br)c3ccccc23)C[C@@H](c2ccc3c(c2)OCO3)C1 | 0 | - | 0 | - | 89 | - | 95 | 32
[O-]/[N+](=C\c1ccccc1)c1ccc(Br)cc1 | 0 | - | 0 | - | 88 | - | 114 | 14
Nc1nnc(SCc2ccccc2F)s1 | 0 | 0 | 0 | 0 | 0 | 0 | - | -

Assay outcomes deposited in PubChem by several laboratories.
